Laboratory results published in PubChem BioAssay AID1220 (Sanford-Burnham Center for Chemical Genomics, 2008).
Out of some 190,000 compounds screened, about 1,300 (0.68%) were called active. The full list was thinned out, with actives kept by preference. Values without a mark were called inactive. Rule as the data show it: active = inhibition above about 50%; inactive = the rest.

These molecules were tested against Mannose-6-phosphate isomerase (Homo sapiens) (UniProt P34949) (assay: human PMI inhibitors, high substrate, primary screen, biochemical, fluorescence intensity, high mannose 6-phosphate (AID 1220)). Settings: recombinant PMI enzyme, coupled fluorescence intensity; at 20 µM; stronger effect = higher value.
Mannose-6-phosphate isomerase (Homo sapiens), sequence (P34949 whole entry, looked up): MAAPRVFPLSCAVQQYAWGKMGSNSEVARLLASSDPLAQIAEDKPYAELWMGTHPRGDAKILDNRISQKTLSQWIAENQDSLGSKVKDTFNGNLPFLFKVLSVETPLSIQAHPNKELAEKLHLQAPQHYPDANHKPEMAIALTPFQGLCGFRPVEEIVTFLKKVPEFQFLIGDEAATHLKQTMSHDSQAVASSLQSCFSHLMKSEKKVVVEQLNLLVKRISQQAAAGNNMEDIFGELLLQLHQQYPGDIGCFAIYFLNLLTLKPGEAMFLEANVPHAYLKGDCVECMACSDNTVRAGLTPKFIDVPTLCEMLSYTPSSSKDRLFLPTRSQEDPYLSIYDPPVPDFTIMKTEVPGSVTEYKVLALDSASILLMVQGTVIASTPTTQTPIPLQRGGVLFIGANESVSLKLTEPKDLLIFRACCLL

| SMILES | inhibition |
| --- | --- |
| CCOc1cc(NC(=O)CCl)c(OCC)cc1NC(C)=O | 20.4% |
| Cc1ccc(S(=O)(=O)N2CCC(C(=O)NCCCN3CCCCCC3)CC2)cc1 | -3.9% |
| CC1CCN(CCOCCOc2ccc(Cl)cc2Br)CC1 | -7.9% |
| CC(=O)Nc1ccccc1OCC(=O)c1cc(C)n(Cc2cccs2)c1C | 17.5% |
| COc1ccc2nc3ccccc3nc2c1NC(=O)c1ccccc1Cl | 51.5% (active) |
| COc1ccc(C(=O)OCC(=O)c2ccc(C3CCCCC3)cc2)cc1 | 9.2% |
| COc1ccc(OC)c(C2CC(=O)N3CN(c4ccccc4)CSC3=C2C#N)c1 (centres undefined) | -38.7% |
| COc1ccc(NC(=O)CSc2cc(C)ccc2C)cn1 | 10.5% |
| COC(=O)c1ccccc1OCCOCCOc1cccc2ccc(C)nc12 | 45% |
| CN1C(=O)c2ccccc2N(C)C1c1cccs1 (centres undefined) | 10% |
| O=C(O)c1ccccc1SCC(=O)N1CCc2ccccc21 | -1.8% |
| O=S(=O)(Cc1ccccc1Cl)N1CCCCC1 | -3.8% |
| CC(C)(C)NC(=S)Nc1cccc(C(F)(F)F)c1 | 2.1% |
| Cc1ccccc1NC(=O)c1oc(=O)c2ccccc2c1-c1ccccc1 | -3.9% |
| COc1ccccc1-n1cnnc1SCC(=O)NCC1CCCO1 (centres undefined) | -9.1% |
| CC(=O)Nc1ccc(C(=O)OCC(=O)Nc2ccccc2Sc2ccccc2)cc1 | 2.4% |
| COc1ccc(C2CC(=O)N3CN(c4ccc(C)c(Cl)c4)CSC3=C2C#N)cc1 (centres undefined) | 19.1% |
| COc1ccccc1/C=C/C(=O)Oc1cccc2cccnc12 | 26.5% |
| COc1ccc(/C=C/C(=O)c2ccoc2)cc1 | 3.7% |
| Cc1ccc(-n2cc(CN3CCNC(=O)CC3)c(-c3cccc(C)c3)n2)cc1 | 12.5% |
| CCOC(=O)/C(C#N)=C/c1cc2ccccc2nc1Cl | 21.1% |
| CCN(C(=O)CN1CCN(c2ccc(OC)cc2)CC1)c1c(N)n(Cc2ccccc2)c(=O)[nH]c1=O | 2.4% |
| CCC(=O)Nc1cc2[nH]c(=O)cc(C)c2cc1C | 54.6% (active) |
| O=C(CCOc1ccccc1)Nc1cccc(S(=O)(=O)Nc2ccccc2Cl)c1 | 13.1% |
| CNC(=O)/C(C#N)=C/c1ccc(-c2ccc(OC)cc2[N+](=O)[O-])o1 | 29.2% |

| SMILES | inhibition |
| --- | --- |
| CNCC(O)COc1cccc(OC)c1 (centres undefined) | 9.8% |
| CN(C)CCCN1C(=O)c2cccc3c([N+](=O)[O-])ccc(c23)C1=O | 29.6% |
| CCc1ccccc1OCCCCCNCCO | 1.5% |
| CC1(C)NC(=O)N(CC(O)COc2ccc(-c3ccccc3)cc2)C1=O (centres undefined) | -0.4% |
| CC(C)N1C(=O)S/C(=C/c2ccc(Sc3nc4ccccc4[nH]3)o2)C1=O | 13.6% |
| Cc1cc(/C=C2\NC(=O)N(Cc3ccc(Cl)cc3)C2=O)c(C)n1C | -58.7% |
| CCCCOC(=O)c1cc(=O)[nH]c2ccccc12 | 6.8% |
| CCCCN(C)C1=CC2=CC(=C(C#N)C#N)CCC2CC1 (centres undefined) | 51.1% (active) |
| CCn1cnc2cc(NCc3nc4ccccc4n3C)ccc21 | 14.9% |
| O=C1/C(=C/c2ccco2)SC(=S)N1C1CCS(=O)(=O)C1 (centres undefined) | 54.7% (active) |
| Cc1ccc(-c2ccc(=O)n(CC(=O)NCCCN3CCCCC3C)n2)cc1 (centres undefined) | 12.3% |
| Cc1nnc(N/N=C/c2ccc([N+](=O)[O-])cc2)n1N | 68.7% (active) |
| CCN1C(=O)C2(C(C#N)=C(N)Oc3c2c(C)nn3-c2ccccc2)c2ccccc21 (centres undefined) | 62.1% (active) |
| Clc1ccc(-c2ccc(C=Nc3ccc(N4CCOCC4)cc3)o2)cc1 | 24.7% |
| Cc1ccc(Nc2c([N+](=O)[O-])ccc3c2=NC2(CCCCC2)N=3)cc1 | 50.8% (active) |
| CNCC(C)COc1ccccc1OCc1ccccc1 (centres undefined) | -5.2% |
| COc1ccc(N2CCn3c2nc2c3c(=O)n(CCCc3ccccc3)c(=O)n2C)cc1 | -5.3% |
| CCN(CC)C(=S)NC(=O)c1ccc(Cl)cc1Cl | 0.2% |
| COc1ccc2nc(NC(=O)c3ccc(-c4cccc([N+](=O)[O-])c4)o3)sc2c1 | -5.7% |
| O=C1CC(=O)N(CCNc2ncc(C(F)(F)F)cc2Cl)C(=O)N1 | 2.4% |
| Cc1ccc(C(=O)NNC(=O)c2cccc(S(=O)(=O)N3CCN(c4ccccc4)CC3)c2)cc1 | 5.6% |
| Cc1cc2nc3c(=O)[nH]c(=O)[nH]c3nc2c([N+](=O)[O-])c1N | 53.3% (active) |
| O=C(N=Nc1c(O)[nH]c2ccccc12)c1cc(NS(=O)(=O)c2cccs2)cc(NS(=O)(=O)c2cccs2)c1 | -0.7% |
| Cc1cc(NC(=O)COc2ccccc2C)no1 | -5.2% |
| Cn1cccc1CNC(=O)Nc1ccccc1 | -5.8% |

| SMILES | inhibition |
| --- | --- |
| O=c1c2ccccc2sn1-c1cc(S(=O)(=O)N2CCOCC2)ccc1N1CCCC1 | 77.3% (active) |
| CN(C)c1cccc(C(=O)NC2CCCCCC2)c1 | 5.6% |
| O=C(O)C1CN(c2ncccc2[N+](=O)[O-])C1 | 26.1% |
| Cc1cc(C(=O)Nc2sc3c(c2C#N)CCC(C)C3)cs1 (centres undefined) | -2.5% |
| COC(=O)CP(=O)(c1ccccc1)c1ccccc1 | -5.8% |
| CN(C)c1cccc2c1C(=O)c1ccccc1C2=O | 55.7% (active) |
| COc1ccc(C=O)cc1COc1ccccc1F | 8.1% |
| COc1ccc(/C=C/C(=O)c2ccc(OC)cc2OC)cc1 | 2.1% |
| CCN1C(=O)c2cccc3c(NC(=O)C(C)(C)C)ccc1c23 | 11.8% |
| O=C(c1ccccc1F)N1CCN(c2ccc([N+](=O)[O-])c3cccnc23)CC1 | 58.4% (active) |
| CCCCOc1ccc(Cc2c(COCC)[nH]c(=S)[nH]c2=O)cc1 | -4.9% |
| CCCCC/C=N\NC(=O)Cc1ccc([N+](=O)[O-])cc1 | -6.9% |
| COc1ccc(C(=O)N2CCCC2)cc1S(=O)(=O)N1CCC(C)CC1 | 5.6% |
| COc1cccc(OC)c1C(=O)NC(=S)Nc1ccc2oc(=O)ccc2c1 | 10.5% |
| Nc1nc(NCCCN2CCOCC2)nc(Nc2ccc(F)cc2)c1[N+](=O)[O-] | -6.1% |
| CN(C)S(=O)(=O)c1ccc(Cl)c(NC(=O)CSc2nc3ccccc3c(=O)n2CCCN2CCOCC2)c1 | 4.7% |
| CCOC(=O)COc1ccccc1/C=C\[N+](=O)[O-] | 0.8% |
| Cc1cc(C)c2c(N)c3cccc(C)c3nc2n1 | 5.4% |
| Cc1ccc(N2C(=O)C(O)(C(F)(F)F)C3=C2CC(C)(C)CC3=O)cc1C (centres undefined) | -10% |
| COc1ccc(NC(=S)NC(C)Cc2cccs2)cc1 (centres undefined) | 3.7% |
| c1ccc(COC2CCCN(Cc3nc(-c4cccs4)no3)C2)nc1 (centres undefined) | 13.3% |
| Cc1cc(C)c(S(=O)(=O)Nc2cccc(S(=O)(=O)NC3=NCCC3)c2)c(C)c1 | -4.4% |
| Cc1nc(C#N)c(N/N=C/c2c(F)cccc2Cl)o1 | 53.3% (active) |
| CC(C)C1C(C#N)=C(N)Oc2n[nH]c(-c3ccccc3)c21 (centres undefined) | 9% |
| COc1ccc(CNC(=O)C(OC(=O)c2nsc(Cl)c2Cl)C(C)C)cc1 (centres undefined) | 14.4% |

| SMILES | inhibition |
| --- | --- |
| CC1(C)Cc2c(sc3nc(-c4cc5ccccc5o4)n(N)c(=O)c23)CO1 | 7% |
| Cc1cc(C)nc(N/N=C/c2cc3c(cc2[N+](=O)[O-])OCO3)n1 | 1.3% |
| CCNc1nc(NCC)nc(C(=O)NN)n1 | -16.1% |
| CCOC(=O)c1cc(CC)sc1/N=C/C1=C(O)CCCC1=O | 14.3% |
| Cc1noc(C)c1S(=O)(=O)N1CCC(C(=O)NCCN2CCC(C)CC2)CC1 | 7.6% |
| Oc1ccc2ccccc2c1CNn1cnnc1 | 3.1% |
| CC(=O)N1C(=O)/C(=C2\SC(=S)N(NC(=O)c3ccc(O)cc3)C2=O)c2ccccc21 | 56.1% (active) |
| Cn1cnc2cc(NC(=O)c3ccc(Cl)cc3)ccc21 | -16.1% |
| COc1ccccc1N=Cc1c(C)[nH]n(-c2ccc(C)cc2C)c1=O | 11.1% |
| CC(NC(=O)COC(=O)Cc1ccccc1[N+](=O)[O-])c1ccccc1 (centres undefined) | 51.3% (active) |
| CCOC(=O)c1cc2c(ccn2C)n1Cc1cc(C)ccc1C | 22.9% |
| O=c1[nH]c2ccccc2n2c(-c3ccncc3)nnc12 | 0.5% |
| COc1cc(OC)nc(Oc2ccccc2C(=O)Oc2cccc(C)c2)n1 | 7% |
| COc1cc2c(C#N)c(N3CCOCC3)nc(N)c2c(N)n1 | 22% |
| COc1cc2c(cc1NCc1ccc3c(c1)OCO3)oc1ccccc12 | 32.3% |
| COc1ccccc1OCC(=O)Nn1c(=S)[nH]c2ncccc2c1=O | -3.7% |
| C=CCOn1c(C)c(C(C)=O)c2c3nonc3ccc21 | 49.2% |
| Cc1ccc(C2C(C#N)=C(N)Oc3c2c(=O)n(C)c(=O)n3C)cc1 (centres undefined) | -24.8% |
| CCOC(=O)C1CCCN(C(=O)c2ccc(C)cc2O)C1 (centres undefined) | 1.2% |
| NC(=O)C1=C[C@@H](c2ccc(C(F)(F)F)cc2)C[C@@H](OCc2ccc(CO)cc2)O1 | 61.6% (active) |
| Nc1nc(SCc2c(Cl)cccc2Cl)n[nH]1 | -8.6% |
| O=c1c2ccccc2nc(-c2ccccc2Cl)n1O | -7.6% |
| Cc1ccc2cccnc2c1N | 70.5% (active) |
| Cc1cccc(-n2[nH]c3c4c(ccc3c2=O)C(=O)c2ccccc2C4=O)c1 | 26.4% |
